# Source: PubChem BioAssay (several laboratories)
# Sampled rows, rich in hits. Any-hit rate of the full collection: about 27%.
# CYP2C9 inhib: inhibitors of human CYP2C9; P11712; CYP2C9 Supersomes, luciferin-H conversion, luminescence; inhibition, % at 5 µM; hit rate 20% among 96,000; AID 777;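 active means blocking of liver enzyme CYP2C9 beyond about 50% at 5 µM, limit read from the data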
# CYP2C19 inh: inhibitors of human CYP2C19; CYP2C19 Supersomes, luciferin-H EGE luminescence, 30 min; P33261; inhibition, % at 5 µM; hit rate 21% among 96,000;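 active means CYP2C19 inhibition above a set limit at 5 µM in the primary screen, cut at about 50% in these data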;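 further: plate controls were negative control wells for no effect and 2.5 mM tranylcypromine positive control for full effect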
# Target sequence (P33261 whole entry, looked up): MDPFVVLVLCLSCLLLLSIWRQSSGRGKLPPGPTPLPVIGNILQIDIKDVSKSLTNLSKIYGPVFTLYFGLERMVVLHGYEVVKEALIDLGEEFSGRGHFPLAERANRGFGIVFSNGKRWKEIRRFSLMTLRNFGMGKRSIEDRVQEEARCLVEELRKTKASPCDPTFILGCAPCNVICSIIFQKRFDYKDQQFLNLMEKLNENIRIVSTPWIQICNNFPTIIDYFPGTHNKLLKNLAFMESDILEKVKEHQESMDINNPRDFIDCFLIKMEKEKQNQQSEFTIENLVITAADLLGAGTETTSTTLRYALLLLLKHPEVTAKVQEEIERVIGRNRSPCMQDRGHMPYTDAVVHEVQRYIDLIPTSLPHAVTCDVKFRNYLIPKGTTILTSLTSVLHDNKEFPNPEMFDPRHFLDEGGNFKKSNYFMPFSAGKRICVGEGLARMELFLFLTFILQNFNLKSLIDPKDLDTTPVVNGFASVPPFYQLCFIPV
# CYP2C9 act: increases human cytochrome P450 2C9 activity | recombinant CYP2C9, luciferin-H conversion, luminescence; hits give high values; factor 1 = untreated enzyme, 0 = blocked | activation factor at 5 µM | hit rate 1.4% among 96,000 | AID 1024;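 active means activation factor of 2 or more for CYP2C9 at a 5 µM dose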;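 further: 0 = sulfaphenazole-blocked wells and 1 = vehicle-only wells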
# EphB4 antag: blocks human EphB4 binding to ephrin-B2; hit rate 0.15% among 97,000; inhibition, % at 7 µM; EphB4 LBD / TNYL-RAW-Alexa532 peptide, fluorescence polarization;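 active means inhibition above the screen-wide mean inhibition plus 3 SD, cut at about 15% in these data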;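 further: 0% = DMSO wells and 100% = excess unlabeled TNYL-RAW peptide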
# CYP2C19 activ: cytochrome P450 2C19 (human) activation; recombinant CYP2C19, luciferin-H EGE luminescence; hits give high values; 0 = fully inhibited enzyme, 1 = untreated enzyme; activation factor at 5 µM; 96,000 tested, under 10 active; AID 1025;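 active means activation factor of at least 2 at 5 µM in the primary screen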;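 further: 0 = wells with 2.5 mM tranylcypromine and 1 = vehicle-only wells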
# * hit, by the source's call; / = not tested or not shown.
SMILES,CYP2C9 inhib,CYP2C19 inh,CYP2C9 act,EphB4 antag,CYP2C19 activ
CC(Sc1c[nH]c2ccccc12)C(=O)O (stereo not drawn),-6,-10,1.1,5,1.1
O=C(CC(c1ccccc1)c1cc(Cl)ccc1O)N1CCOCC1 (stereo not drawn),-13,-14,1.1,5,1.1
Cc1ccc(Cn2ncc3c(NCCCN4CCOCC4)ncnc32)cc1,-12,-19,1.1,-3,1.2
Cc1cnc(SCCc2ccncc2)nc1C,45,76*,0.6,/,0.2
O=C(c1ccccc1F)N(Cc1ccc(F)cc1)C1CCS(=O)(=O)C1 (stereo not drawn),15,83*,0.9,-3,0.2
CCOc1cc(C(=O)Nc2ccc3c4c(cccc24)C(=O)N3CC)cc(OCC)c1OCC,57*,7,0.4,2,0.9
CC(C)c1ccc(OC(=O)NCCO)cc1,-10,49,1.1,6,0.5
O=C(NCCCN1CCCC1)c1ccc(CSCc2cccc(Cl)c2)o1,1,10,1,1,0.9
O=C(NCc1ccco1)c1cnc2ccccn2c1=O,55*,2,0.4,/,1
COc1cccc(NC(=O)CN(c2cccc(C(F)(F)F)c2)S(C)(=O)=O)c1,70*,88*,0.3,/,0.1
O=C1CCc2cc(S(=O)(=O)N3CCC(C(=O)Nc4nccs4)CC3)ccc2N1,-9,-16,1.1,1,1.2
CCSc1nc2ccccc2n1Cc1nc(N)nc(N(C)C)n1,66*,90*,0.3,-11,0.1
CCOc1ccccc1N1CCN(C(=O)c2cccc(-c3ccc(O)cc3)c2)CC1,87*,74*,0.1,-6,0.3
COc1cc(OC)cc(C(=O)NCCn2ccc3ccccc32)c1,10,78*,0.9,7,0.2
Cc1cccc(NC(=O)Cc2noc3ccccc23)c1,/,/,/,-1,/
CCOc1ccccc1NC(=O)C1CCN(S(=O)(=O)c2ccc(OC)c(OC)c2)CC1,-12,30,1.1,2,0.7
COC(=O)C(NC(C)=O)(Nc1ccccn1)C(F)(F)F (stereo not drawn),50*,12,0.5,-8,0.9
CCc1nnc(SCCSc2nnc(CC)n2N)n1N,8,8,0.9,-6,0.9
COc1cccc(OC)c1C(=O)N1CCN(S(=O)(=O)c2ccccc2)CC1,74*,53*,0.3,2,0.5
CCOC(=O)c1c(C)[nH]c(C(=O)COC(=O)C(C)N2C(=O)C3CCCCC3C2=O)c1C (stereo not drawn),52*,55*,0.5,-2,0.4
Cc1c(Cl)cccc1NC(=S)NN1CCOCC1,-7,67*,1.1,-1,0.3
CC(C)(C)C(=O)Nc1sc2c(c1C#N)CCCCC2,/,/,/,-7,/
Cc1ccc(C)c(NC(=O)c2nnn(Cc3ccccc3C)c2N)c1,24,37,0.8,3,0.6
Cc1cccc(-c2nsc(SCC(=O)N3CCCC3)n2)c1,-11,50*,1.1,-4,0.5
Cn1c(CNc2nc3ccccc3n2C)nc2ccccc21,21,70*,0.8,/,0.3
SMILES,CYP2C9 inhib,CYP2C19 inh,CYP2C9 act,EphB4 antag,CYP2C19 activ
O=C(O)c1ccc(NS(=O)(=O)c2ccc(Cl)c(Cl)c2)cc1O,24,-4,0.8,-7,1
CCC(C)NC(=O)CSc1nc2ccccc2c(=O)n1Cc1ccc(OC)cc1 (stereo not drawn),12,85*,0.9,-4,0.1
Cc1cc(=O)[nH]c2c1c(C)nn2-c1ccccc1,6,3,0.9,/,1
COc1ccnc(Oc2ccccc2)c1C(=O)N/C=N/OCc1ccc(F)cc1Cl,56*,66*,0.4,-2,0.3
Cc1ccc(Nc2nc(=O)c3cccnc3s2)cc1,82*,94*,0.2,3,0.1
CCOC(=O)c1cnc(Nc2nc3ccccc3o2)nc1CN1CCN(c2ccccc2)CC1,/,/,/,12,/
COc1cc(N=c2ssnc2Cl)cc(OC)c1OC,89*,-4,0.1,-3,1
Cc1ccc(S(=O)(=O)N(C)Cc2nc(-c3ccccn3)no2)cc1,-1,-7,1,0,1.1
CC(C)OC(=O)CN1CCN(S(=O)(=O)c2cc(Cl)ccc2Cl)CC1,-114,83*,2.1*,/,0.2
O=C(NCc1ccco1)c1cccc2ccccc12,-203,24,3*,6,0.8
O=C(Nc1ccc(Cl)cc1)N1CCN(c2ccccc2)CC1,/,/,/,-7,/
COc1ccc(CC(=O)n2nc(-c3ccc(Cl)cc3)nc2NCc2ccco2)cc1,13,6,0.9,-1,0.9
Cc1cccc(C)c1NC(=O)c1c(-c2ccccc2)noc1C,10,43,0.9,-6,0.6
CC(C)COc1ccc(C(=O)NCc2ccco2)cc1,22,18,0.8,-2,0.8
CCN(CC)C(=O)Cn1nnc(-c2ccc(C)o2)n1,-1,-11,1,1,1.1
CCOc1ccc(CCNC(=O)CCCN2C(=O)c3ccccc3C2=O)cc1OCC,20,3,0.8,4,1
CCCCn1c(NC(=O)c2ccccc2)c(C#N)c2nc3ccccc3nc21,81*,-1,0.2,4,1
CCCc1nc2c(C)ccc(C)c2c(N)c1CC,34,9,0.7,-1,0.9
Nn1c(SCC(=O)Nc2ccccc2)nnc1-c1cccnc1,8,11,0.9,7,0.9
COc1ccc(NC(C)=O)cc1NC(C)C(=O)Nc1cccc2ccccc12 (stereo not drawn),82*,67*,0.2,-2,0.3
CC(C)CNC(=O)CCc1c[nH]c2ccccc12,-48,84*,1.5,-3,0.2
COc1ccc(OC)c(NC(=S)NCc2ccco2)c1,/,/,/,3,/
COc1ccc(S(=O)(=O)N2Cc3ccccc3CC2C(=O)N2CCOCC2)cc1OC (stereo not drawn),3,-6,1,-7,1.1
CCCCOc1ccc(C2C(=O)N(C3CCCCC3)CC(=O)N2CC2CCCO2)cc1 (stereo not drawn),28,20,0.7,1,0.8
COc1ccc(NC2CC(=O)NC2=O)cc1 (stereo not drawn),-2,-9,1,-5,1.1
Cc1ccc2nc3c(cc2c1)c(NC(=O)c1cccnc1)nn3C,58*,40,0.4,-11,0.6
N#CC1=C(SCC(=O)c2ccc(Br)cc2)NC2=C(C(=O)CCC2)C1c1ccco1 (stereo not drawn),99*,99*,0,/,0
